Experiment [1] addresses T1, Inhibitor of nuclear factor kappa-B kinase subunit epsilon (Homo sapiens) (UniProt Q14164).
T1 sequence (whole entry): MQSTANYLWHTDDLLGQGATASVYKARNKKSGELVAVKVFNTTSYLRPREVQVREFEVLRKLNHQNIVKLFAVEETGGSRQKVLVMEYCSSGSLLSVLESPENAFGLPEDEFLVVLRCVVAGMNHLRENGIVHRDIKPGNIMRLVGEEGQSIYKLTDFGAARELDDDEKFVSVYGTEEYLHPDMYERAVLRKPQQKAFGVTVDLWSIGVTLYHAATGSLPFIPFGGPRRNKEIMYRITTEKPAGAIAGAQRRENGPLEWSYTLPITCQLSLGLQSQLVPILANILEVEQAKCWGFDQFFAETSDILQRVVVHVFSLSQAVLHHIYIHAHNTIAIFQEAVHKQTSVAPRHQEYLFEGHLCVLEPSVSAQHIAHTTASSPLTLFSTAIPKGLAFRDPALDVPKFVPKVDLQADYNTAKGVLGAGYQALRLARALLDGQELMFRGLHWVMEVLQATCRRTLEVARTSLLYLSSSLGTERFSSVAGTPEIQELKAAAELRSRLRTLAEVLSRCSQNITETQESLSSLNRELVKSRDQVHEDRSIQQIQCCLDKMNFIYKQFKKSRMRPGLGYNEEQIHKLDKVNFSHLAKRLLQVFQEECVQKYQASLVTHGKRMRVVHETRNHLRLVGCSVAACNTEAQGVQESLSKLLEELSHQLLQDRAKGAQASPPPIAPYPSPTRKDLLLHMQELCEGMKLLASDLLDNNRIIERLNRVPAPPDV
Particulars: at 1 µM.

Experiment [2] deals with T2, Serine/threonine-protein kinase Nek1 (Homo sapiens) (UniProt Q96PY6).
T2 sequence (whole entry): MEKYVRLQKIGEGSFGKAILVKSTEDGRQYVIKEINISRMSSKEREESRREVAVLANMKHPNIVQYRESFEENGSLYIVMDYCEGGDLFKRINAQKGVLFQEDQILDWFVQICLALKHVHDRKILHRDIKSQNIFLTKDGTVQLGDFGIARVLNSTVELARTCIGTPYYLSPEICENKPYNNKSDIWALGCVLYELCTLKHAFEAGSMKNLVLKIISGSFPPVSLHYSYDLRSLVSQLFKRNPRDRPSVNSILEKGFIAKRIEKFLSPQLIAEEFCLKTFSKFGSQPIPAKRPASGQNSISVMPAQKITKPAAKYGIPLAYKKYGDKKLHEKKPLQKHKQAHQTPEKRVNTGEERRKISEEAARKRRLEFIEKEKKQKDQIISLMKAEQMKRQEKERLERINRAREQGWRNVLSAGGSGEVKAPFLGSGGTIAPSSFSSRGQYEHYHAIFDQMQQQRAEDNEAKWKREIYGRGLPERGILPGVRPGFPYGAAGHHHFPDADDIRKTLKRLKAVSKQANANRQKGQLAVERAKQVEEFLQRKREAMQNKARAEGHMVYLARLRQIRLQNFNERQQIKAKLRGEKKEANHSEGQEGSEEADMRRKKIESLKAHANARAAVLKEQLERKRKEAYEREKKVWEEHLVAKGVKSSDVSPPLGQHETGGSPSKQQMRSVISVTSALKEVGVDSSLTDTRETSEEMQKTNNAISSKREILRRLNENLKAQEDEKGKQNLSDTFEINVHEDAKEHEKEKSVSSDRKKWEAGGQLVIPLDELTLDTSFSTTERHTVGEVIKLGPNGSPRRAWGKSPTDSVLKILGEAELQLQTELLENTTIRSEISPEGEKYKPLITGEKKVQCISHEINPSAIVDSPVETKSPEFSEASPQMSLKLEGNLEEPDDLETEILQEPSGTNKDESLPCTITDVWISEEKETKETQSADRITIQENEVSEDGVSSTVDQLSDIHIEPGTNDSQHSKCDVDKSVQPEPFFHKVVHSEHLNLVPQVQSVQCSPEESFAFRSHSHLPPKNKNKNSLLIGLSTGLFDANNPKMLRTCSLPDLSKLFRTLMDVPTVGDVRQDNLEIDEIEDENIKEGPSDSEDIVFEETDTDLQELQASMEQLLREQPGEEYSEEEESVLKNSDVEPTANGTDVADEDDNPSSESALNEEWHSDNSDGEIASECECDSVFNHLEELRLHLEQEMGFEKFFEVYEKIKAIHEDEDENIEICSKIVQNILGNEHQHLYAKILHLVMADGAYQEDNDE
To be noted: at 0.1 µM.

For experiment [3], the target named is T2, Serine/threonine-protein kinase Nek1 (Homo sapiens). Particulars: at 1 µM.
Experiment [4] has as its target T3, Serine/threonine-protein kinase Nek2 (Homo sapiens) (UniProt P51955).
T3 sequence (whole entry): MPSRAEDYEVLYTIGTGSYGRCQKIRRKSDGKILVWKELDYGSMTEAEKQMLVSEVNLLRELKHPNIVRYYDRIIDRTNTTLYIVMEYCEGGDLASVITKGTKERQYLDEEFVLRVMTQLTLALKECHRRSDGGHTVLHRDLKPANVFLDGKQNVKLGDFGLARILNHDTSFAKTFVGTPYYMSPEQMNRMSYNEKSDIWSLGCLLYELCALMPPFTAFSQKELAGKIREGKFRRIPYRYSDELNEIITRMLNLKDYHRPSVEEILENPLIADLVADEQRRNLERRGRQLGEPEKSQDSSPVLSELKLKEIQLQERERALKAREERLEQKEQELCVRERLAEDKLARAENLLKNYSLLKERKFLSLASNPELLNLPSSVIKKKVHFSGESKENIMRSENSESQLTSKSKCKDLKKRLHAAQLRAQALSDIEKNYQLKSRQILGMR
To be noted: at 0.1 µM.

The target of experiment [5] is T3, Serine/threonine-protein kinase Nek2 (Homo sapiens). To be noted: at 1 µM.
Experiment [6] has as its target Serine/threonine-protein kinase Nek6 (Homo sapiens) (UniProt Q9HC98). To be noted: at 0.1 µM.
Experiment [7] shares this target. To be noted: at 1 µM.
The target of experiment [8] is Serine/threonine-protein kinase Nek7 (Homo sapiens) (UniProt Q8TDX7). Particulars: at 0.1 µM.
The target is the same in experiment [9]. To be noted: at 1 µM.
The target in experiment [10] is T4, Serine/threonine-protein kinase Nek9 (Homo sapiens) (UniProt Q8TD19).
T4 sequence (whole entry): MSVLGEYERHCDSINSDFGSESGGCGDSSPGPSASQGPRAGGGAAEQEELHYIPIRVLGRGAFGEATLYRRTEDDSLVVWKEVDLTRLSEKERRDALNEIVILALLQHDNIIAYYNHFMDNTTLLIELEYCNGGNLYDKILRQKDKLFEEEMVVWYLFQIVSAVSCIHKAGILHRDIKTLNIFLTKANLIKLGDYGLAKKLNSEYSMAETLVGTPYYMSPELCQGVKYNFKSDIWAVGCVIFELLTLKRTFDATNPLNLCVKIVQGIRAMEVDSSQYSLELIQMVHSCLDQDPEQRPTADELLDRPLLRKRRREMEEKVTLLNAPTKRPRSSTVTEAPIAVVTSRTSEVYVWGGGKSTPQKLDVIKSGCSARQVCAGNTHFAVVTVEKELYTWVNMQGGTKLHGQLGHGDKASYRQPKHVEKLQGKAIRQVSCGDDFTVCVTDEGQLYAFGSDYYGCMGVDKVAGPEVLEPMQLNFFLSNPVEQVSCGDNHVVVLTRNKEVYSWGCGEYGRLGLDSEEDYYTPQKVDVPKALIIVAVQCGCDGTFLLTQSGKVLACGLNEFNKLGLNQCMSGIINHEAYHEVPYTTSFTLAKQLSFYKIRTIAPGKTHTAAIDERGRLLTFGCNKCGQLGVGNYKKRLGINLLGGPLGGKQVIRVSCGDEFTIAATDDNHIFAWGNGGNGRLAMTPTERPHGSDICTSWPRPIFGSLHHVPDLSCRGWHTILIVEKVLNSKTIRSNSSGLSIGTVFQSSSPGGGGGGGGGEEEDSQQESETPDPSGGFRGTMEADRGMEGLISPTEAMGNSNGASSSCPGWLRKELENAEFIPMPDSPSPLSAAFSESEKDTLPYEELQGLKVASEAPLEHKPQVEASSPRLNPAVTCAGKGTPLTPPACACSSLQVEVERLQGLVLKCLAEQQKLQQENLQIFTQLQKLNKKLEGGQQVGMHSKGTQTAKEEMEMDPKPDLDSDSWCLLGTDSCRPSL
To be noted: at 0.1 µM.

In experiment [11] the target is T4, Serine/threonine-protein kinase Nek9 (Homo sapiens). Particulars: at 1 µM.
In experiment [12] the target is Serine/threonine-protein kinase PLK1 (Homo sapiens) (UniProt P53350). To be noted: at 0.1 µM.
Experiment [13] has the same target. To be noted: at 1 µM.
Experiment [14] has as its target T5, Dual specificity protein kinase TTK (Homo sapiens) (UniProt P33981).
T5 sequence (whole entry): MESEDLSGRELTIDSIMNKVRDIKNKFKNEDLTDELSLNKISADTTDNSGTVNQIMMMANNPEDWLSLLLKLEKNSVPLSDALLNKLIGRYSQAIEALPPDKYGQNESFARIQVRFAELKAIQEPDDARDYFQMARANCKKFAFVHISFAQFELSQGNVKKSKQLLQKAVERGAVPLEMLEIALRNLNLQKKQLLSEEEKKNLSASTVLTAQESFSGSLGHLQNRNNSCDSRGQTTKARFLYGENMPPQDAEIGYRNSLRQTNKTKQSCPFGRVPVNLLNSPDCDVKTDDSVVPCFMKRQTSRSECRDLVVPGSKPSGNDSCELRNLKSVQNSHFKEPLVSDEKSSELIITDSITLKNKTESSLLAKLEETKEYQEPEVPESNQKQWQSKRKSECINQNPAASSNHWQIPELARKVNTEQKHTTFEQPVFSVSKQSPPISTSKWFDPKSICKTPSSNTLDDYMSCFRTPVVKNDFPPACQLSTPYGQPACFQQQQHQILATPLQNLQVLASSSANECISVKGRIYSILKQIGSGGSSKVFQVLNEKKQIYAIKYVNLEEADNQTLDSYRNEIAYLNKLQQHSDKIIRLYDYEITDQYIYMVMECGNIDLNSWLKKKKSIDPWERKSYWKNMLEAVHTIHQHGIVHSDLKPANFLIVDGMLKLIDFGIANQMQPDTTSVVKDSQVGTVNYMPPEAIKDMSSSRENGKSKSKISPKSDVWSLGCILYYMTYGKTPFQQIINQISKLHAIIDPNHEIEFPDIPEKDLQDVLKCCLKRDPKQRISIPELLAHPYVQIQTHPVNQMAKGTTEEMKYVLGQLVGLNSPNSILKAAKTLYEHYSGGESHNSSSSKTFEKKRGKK
To be noted: at 0.1 µM.

The test system of experiment [15] is T6, Receptor-type tyrosine-protein kinase FLT3 (Homo sapiens), P36888 [D835Y].
T6 sequence (whole entry): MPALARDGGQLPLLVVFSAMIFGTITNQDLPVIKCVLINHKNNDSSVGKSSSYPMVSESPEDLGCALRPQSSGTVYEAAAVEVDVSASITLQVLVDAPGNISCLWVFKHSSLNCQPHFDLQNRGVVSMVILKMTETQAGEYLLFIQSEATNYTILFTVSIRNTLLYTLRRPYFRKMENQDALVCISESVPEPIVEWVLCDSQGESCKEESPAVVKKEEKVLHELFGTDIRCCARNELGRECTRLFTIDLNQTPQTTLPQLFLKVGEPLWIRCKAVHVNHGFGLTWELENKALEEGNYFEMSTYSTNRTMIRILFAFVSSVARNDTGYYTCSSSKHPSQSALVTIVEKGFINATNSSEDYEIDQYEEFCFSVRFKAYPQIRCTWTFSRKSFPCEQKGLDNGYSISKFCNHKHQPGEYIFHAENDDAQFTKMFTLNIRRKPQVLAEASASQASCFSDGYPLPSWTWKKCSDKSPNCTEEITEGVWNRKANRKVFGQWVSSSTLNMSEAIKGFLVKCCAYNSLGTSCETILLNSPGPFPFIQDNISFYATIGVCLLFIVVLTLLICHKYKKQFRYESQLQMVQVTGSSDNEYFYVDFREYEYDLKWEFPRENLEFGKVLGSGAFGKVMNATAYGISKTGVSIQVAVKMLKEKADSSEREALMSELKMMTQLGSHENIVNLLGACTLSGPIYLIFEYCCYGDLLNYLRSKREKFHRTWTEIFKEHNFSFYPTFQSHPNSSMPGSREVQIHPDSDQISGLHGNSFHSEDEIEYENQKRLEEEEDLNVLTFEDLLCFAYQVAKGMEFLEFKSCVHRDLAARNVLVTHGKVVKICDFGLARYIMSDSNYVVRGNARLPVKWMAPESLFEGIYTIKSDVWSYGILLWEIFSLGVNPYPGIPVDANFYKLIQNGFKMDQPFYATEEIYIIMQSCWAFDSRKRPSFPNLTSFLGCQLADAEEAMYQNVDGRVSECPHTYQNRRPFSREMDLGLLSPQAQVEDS
Particulars: at 1 µM.

The target of experiment [16] is Vascular endothelial growth factor receptor 3 (Homo sapiens) (UniProt P35916). To be noted: at 0.1 µM.
Experiment [17] shares this target. Particulars: at 1 µM.
The target of experiment [18] is Macrophage colony-stimulating factor 1 receptor (Homo sapiens) (UniProt P07333). To be noted: at 0.1 µM.
Experiment [19] has the same target. To be noted: at 1 µM.
The target in experiment [20] is Tyrosine-protein kinase Fyn (Homo sapiens) (UniProt P06241). To be noted: at 0.1 µM.

Usually inhibition stands for the change of the read-out against control, counted positive when it falls.

Chain of Serine/threonine-protein kinase Nek7 (Homo sapiens) (Q8TDX7 whole entry, looked up): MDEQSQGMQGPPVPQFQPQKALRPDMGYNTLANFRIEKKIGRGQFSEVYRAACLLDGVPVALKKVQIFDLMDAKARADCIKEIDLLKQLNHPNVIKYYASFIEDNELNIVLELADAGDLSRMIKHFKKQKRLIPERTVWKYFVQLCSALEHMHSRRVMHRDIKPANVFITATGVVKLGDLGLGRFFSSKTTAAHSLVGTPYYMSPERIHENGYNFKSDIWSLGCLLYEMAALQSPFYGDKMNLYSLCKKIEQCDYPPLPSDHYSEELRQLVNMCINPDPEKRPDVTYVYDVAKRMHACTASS
Chain of Macrophage colony-stimulating factor 1 receptor (Homo sapiens) (P07333 whole entry): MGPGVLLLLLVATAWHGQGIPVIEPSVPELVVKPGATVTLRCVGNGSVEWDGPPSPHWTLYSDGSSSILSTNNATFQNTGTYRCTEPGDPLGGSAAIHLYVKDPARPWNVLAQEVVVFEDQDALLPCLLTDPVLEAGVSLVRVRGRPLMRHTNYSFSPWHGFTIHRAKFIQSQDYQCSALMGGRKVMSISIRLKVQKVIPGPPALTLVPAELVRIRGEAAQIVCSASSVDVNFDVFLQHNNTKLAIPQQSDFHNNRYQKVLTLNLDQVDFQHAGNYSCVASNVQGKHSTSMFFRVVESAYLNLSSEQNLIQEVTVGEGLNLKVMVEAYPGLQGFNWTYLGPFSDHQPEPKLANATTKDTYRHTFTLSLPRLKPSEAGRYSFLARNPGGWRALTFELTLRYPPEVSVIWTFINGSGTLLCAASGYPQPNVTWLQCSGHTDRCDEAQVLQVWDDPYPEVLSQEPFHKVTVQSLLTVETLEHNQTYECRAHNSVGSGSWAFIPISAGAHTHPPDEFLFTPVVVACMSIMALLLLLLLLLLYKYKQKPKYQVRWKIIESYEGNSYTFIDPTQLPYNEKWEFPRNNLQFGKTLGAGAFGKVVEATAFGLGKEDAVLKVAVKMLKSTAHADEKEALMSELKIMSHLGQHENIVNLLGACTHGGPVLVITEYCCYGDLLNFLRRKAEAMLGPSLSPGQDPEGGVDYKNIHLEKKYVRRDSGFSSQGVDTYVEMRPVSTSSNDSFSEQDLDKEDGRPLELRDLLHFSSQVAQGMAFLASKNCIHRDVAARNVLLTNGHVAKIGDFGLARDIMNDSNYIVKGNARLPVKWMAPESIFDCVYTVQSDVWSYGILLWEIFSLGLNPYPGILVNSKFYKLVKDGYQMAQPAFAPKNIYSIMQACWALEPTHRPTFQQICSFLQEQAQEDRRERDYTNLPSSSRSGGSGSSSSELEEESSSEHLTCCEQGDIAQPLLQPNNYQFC
Chain of Vascular endothelial growth factor receptor 3 (Homo sapiens) (P35916 whole entry): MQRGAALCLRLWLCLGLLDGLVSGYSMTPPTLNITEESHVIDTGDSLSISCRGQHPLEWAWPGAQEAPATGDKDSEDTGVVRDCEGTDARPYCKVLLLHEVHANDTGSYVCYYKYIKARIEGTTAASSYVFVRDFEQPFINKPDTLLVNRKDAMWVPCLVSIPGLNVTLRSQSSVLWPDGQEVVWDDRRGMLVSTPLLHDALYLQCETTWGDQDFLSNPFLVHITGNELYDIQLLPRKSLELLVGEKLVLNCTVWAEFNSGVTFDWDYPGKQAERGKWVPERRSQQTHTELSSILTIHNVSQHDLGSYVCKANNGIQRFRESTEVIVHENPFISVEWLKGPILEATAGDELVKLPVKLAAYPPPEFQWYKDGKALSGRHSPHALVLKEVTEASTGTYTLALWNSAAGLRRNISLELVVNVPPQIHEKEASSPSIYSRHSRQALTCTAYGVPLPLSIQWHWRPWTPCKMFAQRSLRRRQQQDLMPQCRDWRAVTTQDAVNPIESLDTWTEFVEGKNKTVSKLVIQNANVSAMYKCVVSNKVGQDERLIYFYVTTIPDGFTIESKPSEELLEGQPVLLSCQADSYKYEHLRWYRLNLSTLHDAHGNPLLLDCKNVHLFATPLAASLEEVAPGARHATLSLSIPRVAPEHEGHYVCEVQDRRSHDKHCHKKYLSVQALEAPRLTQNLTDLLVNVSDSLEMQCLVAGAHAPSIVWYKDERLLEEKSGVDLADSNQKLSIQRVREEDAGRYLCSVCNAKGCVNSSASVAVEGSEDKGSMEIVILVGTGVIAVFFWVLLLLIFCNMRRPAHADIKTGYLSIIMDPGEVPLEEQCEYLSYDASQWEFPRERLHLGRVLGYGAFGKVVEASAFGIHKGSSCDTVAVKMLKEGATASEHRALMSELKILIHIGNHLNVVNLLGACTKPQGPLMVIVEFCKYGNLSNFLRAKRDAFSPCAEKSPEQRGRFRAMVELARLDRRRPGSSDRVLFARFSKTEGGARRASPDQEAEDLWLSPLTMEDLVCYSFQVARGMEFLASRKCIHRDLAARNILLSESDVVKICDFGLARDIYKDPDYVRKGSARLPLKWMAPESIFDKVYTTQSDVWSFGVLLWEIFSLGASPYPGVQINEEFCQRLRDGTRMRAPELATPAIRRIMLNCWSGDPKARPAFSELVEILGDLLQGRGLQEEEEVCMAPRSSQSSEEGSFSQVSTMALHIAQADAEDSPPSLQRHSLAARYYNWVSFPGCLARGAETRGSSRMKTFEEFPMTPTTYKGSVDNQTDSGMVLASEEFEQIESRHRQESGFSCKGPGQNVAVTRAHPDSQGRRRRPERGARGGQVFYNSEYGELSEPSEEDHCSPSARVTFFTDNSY
Chain of Serine/threonine-protein kinase PLK1 (Homo sapiens) (P53350 whole entry): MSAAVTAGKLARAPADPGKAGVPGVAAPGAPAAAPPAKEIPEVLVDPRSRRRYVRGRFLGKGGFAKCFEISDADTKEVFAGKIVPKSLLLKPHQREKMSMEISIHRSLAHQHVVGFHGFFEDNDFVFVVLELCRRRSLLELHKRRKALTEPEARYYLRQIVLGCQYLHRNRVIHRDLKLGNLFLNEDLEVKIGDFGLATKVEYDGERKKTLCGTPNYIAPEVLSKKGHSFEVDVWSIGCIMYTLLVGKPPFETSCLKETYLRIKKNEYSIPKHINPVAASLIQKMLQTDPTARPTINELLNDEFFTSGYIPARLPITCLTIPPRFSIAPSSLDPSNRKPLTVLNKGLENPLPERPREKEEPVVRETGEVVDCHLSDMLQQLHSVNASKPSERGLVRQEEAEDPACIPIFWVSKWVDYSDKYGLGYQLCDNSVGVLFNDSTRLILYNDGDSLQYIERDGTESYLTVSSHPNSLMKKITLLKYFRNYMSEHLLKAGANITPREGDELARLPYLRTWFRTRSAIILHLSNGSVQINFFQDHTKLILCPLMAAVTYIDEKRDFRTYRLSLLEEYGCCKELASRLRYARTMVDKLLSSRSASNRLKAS
Chain of Serine/threonine-protein kinase Nek6 (Homo sapiens) (Q9HC98 whole entry): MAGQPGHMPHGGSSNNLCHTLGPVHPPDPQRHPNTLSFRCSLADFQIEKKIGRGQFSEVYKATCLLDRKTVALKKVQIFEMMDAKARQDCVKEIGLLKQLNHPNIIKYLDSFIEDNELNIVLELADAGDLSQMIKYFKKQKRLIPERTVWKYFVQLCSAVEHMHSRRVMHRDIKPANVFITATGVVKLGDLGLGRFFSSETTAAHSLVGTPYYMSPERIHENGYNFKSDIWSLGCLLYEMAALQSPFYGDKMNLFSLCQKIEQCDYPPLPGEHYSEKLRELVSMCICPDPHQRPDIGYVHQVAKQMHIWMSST
Chain of Tyrosine-protein kinase Fyn (Homo sapiens) (P06241 2-537 limits assumed): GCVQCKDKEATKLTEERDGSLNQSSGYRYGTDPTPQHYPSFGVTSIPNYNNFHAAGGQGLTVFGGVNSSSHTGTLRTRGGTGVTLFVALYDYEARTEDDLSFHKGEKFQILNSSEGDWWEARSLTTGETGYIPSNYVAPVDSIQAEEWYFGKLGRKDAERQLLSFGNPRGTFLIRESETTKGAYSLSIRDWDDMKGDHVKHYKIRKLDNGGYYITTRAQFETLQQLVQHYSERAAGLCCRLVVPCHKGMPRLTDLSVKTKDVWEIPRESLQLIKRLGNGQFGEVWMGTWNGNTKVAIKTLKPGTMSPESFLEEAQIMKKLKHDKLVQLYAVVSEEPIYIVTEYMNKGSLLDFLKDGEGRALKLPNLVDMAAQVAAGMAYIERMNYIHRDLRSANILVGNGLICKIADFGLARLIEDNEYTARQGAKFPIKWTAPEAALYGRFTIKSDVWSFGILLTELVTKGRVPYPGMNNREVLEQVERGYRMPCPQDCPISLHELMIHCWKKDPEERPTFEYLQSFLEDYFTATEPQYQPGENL

Regarding `COc1cccc(-n2ncc3c(N/N=C/c4ccc(S(C)(=O)=O)cc4)ncnc32)c1`, the inhibition in experiment [1] stood at 8.64%; in experiment [2] it was 1.92%; in experiment [3] it was 5.16%; in experiment [4] it was 2.11%; in experiment [5], 1.84%; in experiment [6] it was 1.65%. In addition, the inhibition is -0.32% in experiment [7]; 3.45% in experiment [8]; 2.28% in experiment [9]; 4.38% in experiment [10]; 1.23% in [11]; 1.67% in experiment [12]. Moreover, the inhibition in [13] was 0.92%; in [14], 2.54%; in experiment [15], 61.9%; in experiment [16], -2.95%; in [17] it was 31.4%; in experiment [18], 6.39%. The inhibition in experiment [19] amounted to 22.5%; in experiment [20], 32.4%.

Source of the values: ChEMBL document CHEMBL1961873, “Compounds: GSK PKIS; Assays: Nanosyn kinase panel” (2012).
